Measured values taken from PubChem BioAssay AID488829 (NMMLSC, 2010).
This is one part of the list. Unmarked numbers belong to inactive results.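 Rule for the calls: active = fluorescence change span, or the activity score built from it, above 25; inactive = the rest.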

Test: parental-strain fluorescence artefact check – primary hits, KU SAR, s288c parental, artefact control for yeast TOR pathway GFP screen, dose response (AID 488829)
Settings: S. cerevisiae s288c parental, compound autofluorescence, flow cytometry, 3 h; at 33 µM; active compounds read high

**Q.** Which fluorescence change (span) does the source give for Cc1ccc(-c2nn(C(C)(C)C)c3ncnc(N)c23)cc1 here?
**A.** The fluorescence change (span) was 0.41.

**Q.** Which fluorescence change (span) does the source give for CN(C)CCCNc1nc(N)c([N+](=O)[O-])c(Nc2cccc(F)c2)n1 here?
**A.** The fluorescence change (span) was 0.05.
